High-throughput results: PubChem BioAssay, National Center for Advancing Translational Sciences (NCATS)
D1 agonist: agonists of human D1 dopamine receptor | P21728 | HEK293 T-REx D1 cells, calcium flux, agonist mode | activation, % at 2 µM | hit rate 1% among 360,000 | AID 504660; in the data active = activation above about 30%; note: 0% is about no effect
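Agonism was scored from calcium flux recorded over 180 s (1 read/s) after pintool compound addition, following a 10-cycle baseline. Cells were inducible force-coupled HEK293 TREx D1, plated overnight at 30 C and loaded with no-wash calcium dye.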
ERG Ets-DNA blk: blocks human ERG Ets domain binding to DNA. P11308. fluorescence polarization, His-ERG Ets domain / labelled DNA. Potency, µM (doses to about 76.9 µM), without a hit: at the highest dose FP activity, negative = inhibition, actives largely listed as inhibitors. hit rate 0.028% among 370,000. AID 624246; active = well fitted inhibition curve with a large enough effect in the polarisation, with a control signal flat; inconclusive = small, poorly fitted or top-dose-only effect, or effect the other way, or a change in a side signal; inactive = no such curve, though single readings can be large or run the other way; the % refers to the polarisation;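 note: polarization taken with two DNA probes labelled with fluorescein and Texas red; potency is the fitted concentration of half-maximal effect; % of control where 0% means no effect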
Target sequence (P11308 whole entry, looked up, the tested form may be a part): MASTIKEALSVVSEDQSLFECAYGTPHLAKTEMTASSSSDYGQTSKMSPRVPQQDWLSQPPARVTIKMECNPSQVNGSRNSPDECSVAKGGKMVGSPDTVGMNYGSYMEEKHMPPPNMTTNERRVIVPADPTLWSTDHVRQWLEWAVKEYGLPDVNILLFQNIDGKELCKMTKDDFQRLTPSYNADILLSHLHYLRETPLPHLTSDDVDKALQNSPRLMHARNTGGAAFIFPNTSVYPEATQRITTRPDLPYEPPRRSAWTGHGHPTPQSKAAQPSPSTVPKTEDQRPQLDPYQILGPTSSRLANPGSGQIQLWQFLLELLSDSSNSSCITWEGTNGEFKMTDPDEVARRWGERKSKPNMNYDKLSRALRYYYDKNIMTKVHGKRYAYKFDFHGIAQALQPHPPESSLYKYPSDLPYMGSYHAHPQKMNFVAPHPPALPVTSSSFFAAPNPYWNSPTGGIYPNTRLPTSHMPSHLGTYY
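His-tagged ERG Ets domain (1 uM in the protein solution; 300mM KCl, 50mM Tris-HCl, 1mM EDTA, 1mM DTT, pH 7.5) received compound, then a probe mix of 5 nM fluorescein-DNA and 100nM Texas-615-DNA. Fluorescence polarization was read for both dyes.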
D1 PAM: enhances dopamine response at the human D1 receptor. P21728. HEK293 TREx D1 cells, calcium flux, dopamine EC20 potentiation. potentiation, % at 10 µM. hit rate 0.036% among 360,000. AID 504651; in the data active = potentiation above about 30%; note: 0% is about no effect
D3 ag: activates the human D3 dopamine receptor; AID 652048; max activation, %; hit rate 0.58% among 410,000; D3R DiscoveRx beta-arrestin cells, luminescence, 90 min; in the data active = max activation above about 30%; note: 0% is about no effect
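Agonist-mode cell screen: cells plated at 1500/well and incubated overnight at 37 °C, then exposed to library compounds for 90 min at 37 °C. Detection reagent was added for 30–60 min at room temperature, and luminescence was read.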
D3 antag: blocks the human D3 dopamine receptor; P35462; D3R cells, DiscoveRx beta-arrestin luminescence, antagonist mode; active compounds read low; max response, negative = inhibition, %; hit rate 2.5% among 360,000; AID 652054; in the data active = max response below about -50%; inconclusive = no clear call, values can overlap the other calls; note: % is set by controls: 0 for no effect and ±100 for the full control effect
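Cells expressing the human receptor were seeded at 1500 cells/well, incubated overnight at 37 degrees C in 5% CO2, then exposed to library compounds with dopamine controls for 90 minutes at 37 degrees C before luminescent detection.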
D1 antagonist: antagonists of human D1 dopamine receptor. P21728. activity change, negative = inhibition, % at 10 µM. HEK293 TREx D1 cells, calcium flux, dopamine EC80; active compounds read low. hit rate 3.2% among 360,000. AID 504652; in the data active = activity change below about -30%; note: % is set by controls: 0 for no effect and ±100 for the full control effect
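Kinetic fluorescence of a calcium dye serves as the read-out. D1-expressing Hek293 Trex cells, induced overnight at 30 C, are exposed to compound for 180 s before an EC80 dopamine addition, then read 180 s further.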
Starred values were filed as active, the others as inactive; ? = inconclusive; . = no result given; ! = not active in a repeat; [ ] = dose if it differs, or a comment. Hits are enriched below; roughly 6.1% of the tested compounds scored in any of these assays.

SMILES | D1 agonist | ERG Ets-DNA blk | D1 PAM | D3 ag | D3 antag | D1 antagonist
CCCC[N+](C)(C)CCC(=O)NC(C)(C)CS(=O)(=O)[O-] | 3 | -5% | -5 | 11 | -9 | -34*
NS(=O)(=O)c1ccc(N2N=C(c3ccccc3)CC2c2cccc(Br)c2)cc1 (stereo not given) | . | 12% | . | 47* | 21 | .
O=C(Nc1nc2ccccc2n1CCN1CCCCC1)C1CCCCC1 | 2 | 12% | -4 | -15 | -62* | 9
CC(=O)c1ccc(NC(=O)CSc2nnc3ccc(-c4ccc(Br)cc4)nn23)cc1 | 0 | -3% | 2 | 6 | . | .
CC(=O)c1ccc(N2CCN(C(=O)Nc3cccc(F)c3)CC2)cc1 | 5 | 16% | -4 | 1 | 0 | -35*!
O=C(CCN1C(=O)S/C(=C/c2ccccc2)C1=O)Nc1ccc(C(=O)O)c(O)c1 | 55* | 0% | 18 | -9 | 3 | 22
CCN1CCN(C(=O)c2ccc3c(c2)N(Cc2cccc(F)c2)C(=O)c2ccccc2S3)CC1 | 2 | 0% | -4 | -16 | . | -1
CC(C)(C)C1CCc2c(C(=O)N/N=C/c3cccs3)csc2C1 (stereo not given) | 3 | -6% | 8 | 32* | ? | 10
COc1ccc(OC)c(CNS(=O)(=O)c2ccc(-c3cc(C(F)(F)F)on3)s2)c1 | 17 | -1% | 0 | 13 | . | -12
C=C1C(=O)C=C2CN(C(=O)c3ccccc3)[C@@](Cc3ccc(F)cc3)(C(=O)OC)[C@@H]12 | 90* | 5% | 5 | -31 | -99* | -35*
Cc1ccc(F)c(S(=O)(=O)NC(=O)C2(C)CCN2C(=O)Cc2ccccc2Cl)c1 (stereo not given) | . | . | . | 6 | 13 | .
C(=C\c1cccc2ccccc12)/c1nnc(-c2cccs2)o1 | 5 | . | 3 | -5 | -17 | -1
COc1ccc(N2CCN(CCCn3c(=S)[nH]c4ccccc4c3=O)CC2)cc1 | 3 | 8% | -8 | -3 | -75* | -14
CN(CC1CCN(CCc2cccc(C(F)(F)F)c2)CC1)C(=O)c1ccc(F)cc1 | 1 | 7% | 0 | -24 | -87* | 3
Cc1nc2c(c(C)c1C#N)C(=O)c1ccccc1-2 | 0 | 1% | 2 | 7 | 2 | 17
CCN(CC)c1ccc2cc(NC(=O)CCC(=O)O)c(=O)oc2c1 | 56* | . | -4 | 10 | 11 | 6
CCCCCCCN1CCN=C1N(C)C | 0 | -9% | -5 | -3 | 10 | -35*
CCOc1ccc(NC(=O)NC(C)c2c(-n3cccc3)sc3c2CCN(CC)C3)cc1 (stereo not given) | 43* | -2% | 2 | -19 | . | -7
CCc1ccc(CN2CCC(n3nccc3NC(=O)c3ccccc3C)CC2)cc1 | 15 | 10% | -4 | 8 | 21 | -6
O=C(Nc1ccn(CCCNCc2ccccn2)c(=O)n1)OCc1ccccc1 | . | -10% | . | -11 | -11 | .
COc1ccc(/C=C/c2ccc3cccc(O)c3n2)c(OC)c1OC | 4 | -1% | 1 | -26 | 0 | -21
CC1CCN(c2ccc3c(c2)S(=O)(=O)c2cccc(C(=O)NC[C@@H]4CCCO4)c2C3=O)CC1 | . | 18% | . | 31* | 108 | .
CN(Cc1ccccc1)C(=O)CN1C(=O)c2ccc([N+](=O)[O-])cc2C1=O | -1 | 0% | 13 | 5 | -17 | 4
CC(c1ccco1)N(C(=O)c1ccc(C#N)cc1)c1ccccn1 (stereo not given) | -3 | -12% | -3 | 4 | 2 | 13
O=[N+]([O-])c1c(NCCCO)cc(N2CCCCCC2)c2nonc12 | 1 | -10% | -2 | -9 | 13 | 22
SMILES | D1 agonist | ERG Ets-DNA blk | D1 PAM | D3 ag | D3 antag | D1 antagonist
CCOc1ccccc1CNCc1ccc(F)cc1 | 4 | 10% | 0 | -12 | -13 | -31*
Cc1ccc(C)c(OCCCN2CCc3ccccc3C2)c1 | 0 | -8% | -14 | -12 | -89* | -3
Cc1sc(-c2ccncc2)nc1OC(=O)c1ccc(Cl)cc1 | 1 | -5% | -7 | 2 | 69 | 1
COc1ccc(NC(=O)C2CCN(c3cc(-c4ccccc4)nc4ncnn34)CC2)cc1OC | 1 | 12% | 1 | 55* | 36 | 9
CCN(C(=O)COC(=O)c1ccc(Cl)c(N)c1)C1CCS(=O)(=O)C1 (stereo not given) | 1 | -16% | 1 | 0 | 6 | -1
COc1ccc(C(=O)Nc2cccc(C(=O)N/N=C/c3ccc(OC)cc3OC)c2)cc1 | 1 | 7% | -8 | 4 | 20 | -48*
COc1ccc(N2CCN(C(C)C(=O)N3CCCC3)CC2)cc1 (stereo not given) | 0 | 2% | -2 | -4 | -22 | 0
CCCNC(=O)c1ccc(CN2CCc3ccccc3C2)cc1 | 1 | -1% | -2 | -30 | -15 | 10
CC1CCN(S(=O)(=O)c2ccc3c(c2)N(C)C(=O)CC(=O)N3C)CC1 | 0 | 7% | -4 | -6 | -19 | -37*!
CN(CC(=O)Nc1ccc(F)cc1)C(=O)c1ccc(OCc2ccccc2)cc1 | 18 | -10% | -1 | 3 | -5 | -26
O=C(NC(=S)Nc1ccccc1N1CCOCC1)c1sc2ccccc2c1Cl | -1 | -6% | 2 | 18 | -6 | 11
Cn1c(=O)[nH]c(=O)c2c1nc(CN1CCN(c3ccccc3F)CC1)n2CCCc1ccccc1 | -1 | . | -6 | 16 | 16 | -29
O=[N+]([O-])c1ccc(OCCO)c(P(=O)(c2ccccc2)c2ccccc2)c1 | 1 | 2% | -5 | 7 | 5 | 3
Cc1ccc(NC(=O)CCCOc2ccccc2)cc1S(=O)(=O)N1CCOCC1 | 2 | 5% | -14 | -8 | -6 | -53*
O=C(CNC(=O)c1ccccc1)OCc1nnc(-c2ccc(Cl)cc2)o1 | 0 | -13% | -4 | -2 | -15 | -3
COc1ccc(-c2oc3ccc(N4CCOCC4)cc3c2C#CC2(O)CCCCC2)cc1 | . | -2% | . | 84* | 90 | .
CCOC(=O)[C@H]1[C@H]2COc3ccc(OC)cc3[C@@H]2N2C(=O)CN(Cc3ccco3)C(=O)[C@@]12C | -1 | -2% | 7 | -27 | -11 | .
Brc1cc2c(cc1CN1CCc3ccccc3C1)OCO2 | 1 | -5% | -5 | -2 | -19 | 11
CCN(CC)S(=O)(=O)c1ccc(C(=O)NCc2ccc3c(c2)cc(C)n3C)cc1 | -3 | 32µM* | 4 | -4 | -4 | -2
Cc1ccc(O)c(N)c1 | 2 | 6% | 0 | -63 | -105* | .
CCN(Cc1ccccc1)C(=O)CCCOc1ccccc1 | 5 | 0% | 1 | -2 | 11 | -3
